Compounds with a hit are over-represented: about 7.8% of the library has one in this group of screens.
MARV entry inh – Marburg virus entry inhibition | Marburg virus pseudotyped entry inhibition, cell reporter | AID 540276 | 1.8% of 300,000 active | Potency, µM (series often up to 37.8 µM), inactives show at the highest dose activity change, negative = inhibition, actives largely listed as inhibitors; calls by dose curve; tested in HEK293 cells; further: potency means the concentration at half of the fitted maximal effect
HCMV inh – inhibitors of human cytomegalovirus; HFF cells, HCMV-luciferase reporter, 72 h; active compounds read low; activity change, negative = inhibition, % at 57.5 µM; 4.5% of 410,000 active; AID 1259415; in the data active means activity change below about -60%; inconclusive means no clear call, values can overlap the other calls; inactive means above about -39%
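Inhibition of viral replication was scored as loss of reporter luminescence in HFFs infected with HCMV-luciferase (MOI 1 PFU/cell) for 72 h; compounds tested at 2 doses, normalized to buffer and Salinomycin controls.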
Vaccinia mCherry – inhibitors of vaccinia virus infection (mCherry reporter signal); AID 720579; Vaccinia virus mCherry reporter infection, fluorescence; 0.63% of 310,000 active; Potency, µM (highest dose often 36.5 µM), without a hit: top-dose activity change, negative = inhibition, hits mostly inhibitors; calls by dose curve; tested in A549 cells; further: potency means the concentration at half of the fitted maximal effect; nearly all actives have a fitted effect of over 35% in size
Lassa entry inh – inhibitors of Lassa virus binding or cell entry; Lassa virus pseudotype entry inhibition, cell reporter; Potency, µM (top dose mostly 37.9 µM), inactives show top-dose activity change, negative = inhibition, most hits filed as inhibitors; 1.2% of 300,000 active; AID 540256; calls by dose curve; tested in HEK293 cells; further: potency means the concentration at half of the fitted maximal effect; nearly all actives have a fitted effect of over 50% in size
VACV Venus inh – inhibitors of vaccinia virus (Venus reporter); Vaccinia virus Venus reporter expression, fluorescence; Potency, µM (doses to about 36.5 µM), for the others: at the top dose activity change, negative = inhibition, hits mostly inhibitors; 0.46% of 330,000 active; calls by dose curve; tested in A549 cells; further: potency means the concentration at half of the fitted maximal effect; nearly all actives have a fitted effect of over 30% in size
HCV inh – inhibitors of hepatitis C virus infection; 3.4% of 340,000 active; Huh7.5.1 HCVcc-Cre infection, luciferase reporter, 44 h; Potency, µM (highest dose often 41.8 µM), for the others: at the top dose activity change, negative = inhibition, actives largely listed as inhibitors; AID 651820; active means well fitted inhibition curve with a large enough effect; inconclusive means small, poorly fitted or top-dose-only effect, or another doubt; inactive means no such curve, though single readings can be large or run the other way; further: potency means the concentration at half of the fitted maximal effect
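HCVcc-Cre virus at an moi near 0.5 was added right after compound to cells cultured 4 h from seeding (1,000 cells/well). Luciferase activity was determined 44 h later, 15 min after substrate addition at RT.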
Numbers without * were called inactive; i = inactive; u = inconclusive; x = not tested or not shown; [ ] = another dose, or the depositor's remark. On the % scale 0 is the no-effect control and ±100 the full control effect.

SMILES	MARV entry inh	HCMV inh	Vaccinia mCherry	Lassa entry inh	VACV Venus inh	HCV inh
CCC1Nc2ncnc(N3CCN(c4ccccc4)CC3)c2N(Cc2ccc(OC)cc2)C1=O (stereo unspecified)	x	3.1	-16.4%	x	-19.2%	2.82µM*
COc1cc(SC)ccc1C(=O)Nc1ccc(Cl)cn1	1.12µM*	-74.9*	-12.0%	u	-0.1%	6.8%
CCOc1ccc(NC(=O)CC2C(=O)N(c3cccc(C)c3)C(=O)N2CCC2=CCCCC2)cc1 (stereo unspecified)	u	1.2	i	u	-13.0%	x
CCOc1cc(/C=C/c2cccc[n+]2C)ccc1OCC(=O)Nc1ccc(C)cc1	-22.3%[46.1 µM]	-95.3*	-9.8%	-24.5%[46.1 µM]	-11.9%	-27.1%
O=C(C[n+]1ccc2ccccc2c1)c1ccc(O)c(O)c1	x	x	-3.9%	x	-11.6%	x
CCOC(=O)C1C(C(=O)OC)=C(c2ccc(OC)cc2)c2ccccc2N1S(=O)(=O)C(F)(F)F (stereo unspecified)	x	-28.1	i	x	-17.2%	11.2µM*
Clc1ccc(-c2csc(N/N=C/c3cccnc3)n2)c(Cl)c1	u	-63.4*	-15.4%	7.31µM*	-12.9%	u
COc1ccc(/C=C/c2ccc(=O)n(Cc3ccccc3)n2)cc1	-28.6%[46.1 µM]	-8.3	-10.2%	5.01µM*	-20.2%	u
Cc1ccc(-n2nc(CO)c(C(=O)NCc3ccccn3)n2)cc1	6.4%[46.1 µM]	45.8	-3.9%	-10.7%[46.1 µM]	-4.5%	x
Cc1ccc(-n2ncc(C(=O)Nc3ccc(Cl)cc3)c2C2CCNCC2)cc1C	u	-70.3*	u	u	u	u
CN(Cc1ccccc1)S(=O)(=O)c1ccc(F)c(C(=O)Nc2cc(Cl)cc(Cl)c2)c1	x	-15.0	-8.2%	11.4%[46.1 µM]	-7.4%	x
CN(C)c1ccc(/C=N/N=C/c2ccccc2O)cc1	5.62µM*	-10.6	i	u	-12.4%	13.6%
C=C1C(=O)[C@]23C[C@H]1CCC2[C@]1(C)C(=O)CC[C@@](C)(C(=O)O)C1C[C@@H]3O (stereo partly specified)	x	-18.7	u	x	u	x
Cc1ccc(S(=O)(=O)c2nc(S(C)(=O)=O)sc2N2CCCC2)cc1	x	-24.4	x	x	x	3.6%
Cc1ccc2[nH]c3c(c2c1)CCC[C@H]3C(N)=O	5.3%	x	x	x	x	x
Cn1c(=O)[nH]c(=O)c2c1nc([N+](=O)[O-])n2Cc1ccccc1	u	-97.2*	u	u	10µM*	-83.5%
O=C(Nc1ccn2ccnc2n1)c1ccccc1OC(F)(F)F	x	-29.6	x	x	x	x
CCN1CCSc2ccc(C(=O)NCc3ccc(F)cc3)cc21	-13.0%[46.1 µM]	-23.8	-13.6%	-14.2%[46.1 µM]	-1.9%	x
CN1CCN(C(c2ccccn2)c2cc(Cl)c3cccnc3c2O)CC1 (stereo unspecified)	x	-14.0	-21.5%	x	-25.4%	u
O=C1C(n2ccc3ccccc32)c2cc(OC(F)(F)F)ccc2N1Cc1ccc(C(F)(F)F)cc1 (stereo unspecified)	x	-88.8*	x	x	x	x
COc1cccc(-c2csc(N3CCN(C(=O)Nc4ccccc4Cl)CC3)n2)c1	x	-18.9	i	x	-4.6%	-22.2%
Cc1ccc(NC(=O)C2CCC(CNS(=O)(=O)c3cccc4nsnc34)CC2)c(Cl)c1 (stereo unspecified)	-3.2%[46.1 µM]	-2.7	-21.9%	11.8%[46.1 µM]	-2.2%	x
Cc1ccccc1C(=O)NC(C)c1nnc2n1CCN(Cc1ccc(F)cc1)CC2 (stereo unspecified)	x	x	-2.0%	x	1.5%	x
COc1ccc(-c2noc(CCC(=O)NCCCN3CCN(c4ccccc4F)CC3)n2)cc1	x	-66.8*	x	x	x	u
COc1ccccc1CNC(=O)c1cc2cccc3c2n1CCS3	x	u	-2.9%	u	-1.4%	x
SMILES	MARV entry inh	HCMV inh	Vaccinia mCherry	Lassa entry inh	VACV Venus inh	HCV inh
COc1ccc(-c2cc(C(=O)NC3CCCC3)c3ccccc3n2)cc1OC	-0.3%[46.1 µM]	-3.9	1.9%	20.5%[46.1 µM]	10.4%	-26.7%
CCOC(=O)c1c(C)oc2c1c(C(c1ccccc1)N1CCOCC1)c(O)c1ccccc12 (stereo unspecified)	u	197.7	x	23.1µM*	x	u
CCN(c1ccccc1)S(=O)(=O)c1cc(C(=O)Nc2cccc(Cl)c2)ccc1F	u	-95.4*	u	12.6µM*	u	u
Cc1ccc2c(c1)N(C(=O)CCC(=O)N1CCN(c3ccccc3)CC1)CCO2	x	-32.8	4.4%	x	13.6%	-11.2%
Cc1ccc2c(c1)NC(c1cccnc1)=NC(c1ccc(F)cc1)=N2	-20.9%[46.1 µM]	3.5	0.7%	-1.4%[46.1 µM]	-8.8%	x
CCc1ccc(CNC(=O)c2c(C)oc3ncnc(N4CCOCC4)c23)cc1	x	-61.0*	-11.1%	22.6%[46.1 µM]	-16.0%	x
